One assay deals with AA1029. As to the kind of experiment: qHTS profiling for inhibitors of Plasmodium falciparum proliferation (AID 504749). Further: nearly all actives have a fitted effect of over 60% in size. Further: potency means the concentration at half of the fitted maximal effect. The following applies: P. falciparum in erythrocytes, SYBR Green DNA, 72 h; series mostly up to 28.7 µM. The procedure, abridged: (§1)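 Three-day growth assay of blood-stage parasites in erythrocytes (0.3% parasitemia, 2.5% hematocrit) at 37 C, 5% CO2, quantified by SYBR Green DNA staining after overnight detergent lysis.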

A further assay relates to AS120. The description is as above. Conditions: P. falciparum in erythrocytes, SYBR Green DNA, 72 h; series mostly up to 28.7 µM. The method in brief: as §1
Another assay concerns ATS189. The description is as above. The following applies: P. falciparum in erythrocytes, SYBR Green DNA, 72 h; series mostly up to 28.7 µM. The method in brief:
as §1

In a further assay the test system is CP194. The assay is described as above. Conditions: P. falciparum in erythrocytes, SYBR Green DNA, 72 h; series mostly up to 28.7 µM. The method in brief:
as §1

Another assay deals with CP201. The assay is described as above. The following applies: P. falciparum in erythrocytes, SYBR Green DNA, 72 h; series mostly up to 28.7 µM. The method in brief: as §1
Another assay relates to CP203. The assay is described as above. Conditions: P. falciparum in erythrocytes, SYBR Green DNA, 72 h; series mostly up to 28.7 µM. The procedure, abridged: as §1
In the next assay the test system is CP215. The assay is described as above. Conditions: P. falciparum in erythrocytes, SYBR Green DNA, 72 h; series mostly up to 28.7 µM. The method in brief: as §1
The subject of a further assay is CP237. The description is as above. Conditions: P. falciparum in erythrocytes, SYBR Green DNA, 72 h; series mostly up to 28.7 µM. The procedure, abridged: as §1
A further assay has as its system CP252. Described as above. Conditions: P. falciparum in erythrocytes, SYBR Green DNA, 72 h; series mostly up to 28.7 µM. The procedure, abridged: as §1
Another assay has as its system CP256. The description is as above. The following applies: P. falciparum in erythrocytes, SYBR Green DNA, 72 h; series mostly up to 28.7 µM. The procedure, abridged:
as §1

The test system of the next assay is CP265. Described as above. Conditions: P. falciparum in erythrocytes, SYBR Green DNA, 72 h; series mostly up to 28.7 µM. The procedure, abridged:
as §1

The test system of a further assay is CP266. Described as above. Conditions: P. falciparum in erythrocytes, SYBR Green DNA, 72 h; series mostly up to 28.7 µM. The method in brief:
as §1

The next assay relates to CP268. The assay is described as above. Conditions: P. falciparum in erythrocytes, SYBR Green DNA, 72 h; series mostly up to 28.7 µM. The procedure, abridged:
as §1

The subject of a further assay is CP291. Described as above. The following applies: P. falciparum in erythrocytes, SYBR Green DNA, 72 h; series mostly up to 28.7 µM. The procedure, abridged:
as §1

The subject of a further assay is CP297. The assay is described as above. The following applies: P. falciparum in erythrocytes, SYBR Green DNA, 72 h; series mostly up to 28.7 µM. The procedure, abridged: as §1
The subject of the next assay is ECU. The assay is described as above. The following applies: P. falciparum in erythrocytes, SYBR Green DNA, 72 h; series mostly up to 28.7 µM. The method in brief:
as §1

For a further assay, the system named is PC15. The assay is described as above. The following applies: P. falciparum in erythrocytes, SYBR Green DNA, 72 h; series mostly up to 28.7 µM. The method in brief:
as §1

A further assay deals with TAB109. The description is as above. The following applies: P. falciparum in erythrocytes, SYBR Green DNA, 72 h; series mostly up to 28.7 µM. The method in brief:
as §1

Another assay concerns CP329. The description is as above. The following applies: P. falciparum in erythrocytes, SYBR Green DNA, 72 h; series mostly up to 28.7 µM. The method in brief: as §1
Assay [1] can be described thus: S16 Schwann cell viability assay (CellTiter-Glo assay) (AID 624031).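 Further: cellular ATP luminescence as a viability measure; nearly all actives have a fitted effect of over 70% in size.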 The method in brief:
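Native S16 rat Schwann cells, 500-750 cells/well in DMEM with 10% FBS, dosed with compound after overnight culture and incubated 24h at 37 degree Celsius/5% CO2. Viability by CellTiter-Glo luminescence; % activity normalized to no-cell wells and DMSO-treated cells.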

Inconclusive results are not listed. Calls of active or inactive are those of the source. The call rests on the fitted dose curve; in most records, active means well fitted curve in the direction sought with a large enough effect; inconclusive means small, poorly fitted or top-dose-only effect, or another doubt; inactive means no such curve, though single readings can be large; an effect the other way counts as inactive or inconclusive.

For `C/C(=C(/CCOC(=O)C(C)C)SS/C(CCOC(=O)C(C)C)=C(\C)N(C=O)Cc1cnc(C)nc1N)N(C=O)Cc1cnc(C)nc1N`, the Potency result in the assay on AA1029, in the assay with AS120, in the assay on ATS189, with CP194, in the assay with CP201 and in the assay on CP203 was “inactive” throughout. Moreover, the Potency result in the assay with CP215, in the assay with CP237, in the assay with CP252, in the assay on CP256, in the assay on CP265 and in the assay with CP266 was “inactive” in each case. The Potency result in the assay on CP268, in the assay with CP291, in the assay with CP297, with ECU, in the assay with PC15 and in the assay with TAB109 was “inactive” in each case.

Turning to `CCCCC(=O)OC1CCC2C3CCc4cc(O)ccc4C3CC[C@]12C` (stereo not given in full), the Potency result with AA1029, in the assay with CP194, with CP201, in the assay with CP203, with CP215 and with CP237 was “inactive” each time. For the same molecule, the Potency entry in the assay with CP252, in the assay on CP265, in the assay on CP266, with CP268, with CP291 and in the assay on CP329 was “inactive” in each case. Further, the Potency entry in the assay with ECU and in the assay with TAB109 was “inactive” throughout.

For the molecule `CC1(C)SC2[C@@H](N=CN3CCCCCC3)C(=O)N2[C@H]1C(=O)O` (stereo not given in full), the Potency entry (in assay [1]; in the assay on AA1029; in the assay with AS120; with ATS189; with CP194; in the assay on CP201) was “inactive” in each case. In addition, the Potency result in the assay with CP203, with CP237, in the assay with CP252, in the assay with CP265, in the assay with CP266 and in the assay with CP268 was “inactive” in each case. The Potency entry with CP291, in the assay with CP329, in the assay with ECU, with PC15 and in the assay on TAB109 was “inactive” throughout.

Consider `CNC1CCc2cc(OC)c(OC)c(OC)c2-c2ccc(OC)c(=O)cc21` (stereo not given), for which the Potency entry (in assay [1]; in the assay with AA1029; in the assay with AS120; in the assay with ATS189; with CP194; in the assay with CP201) was “inactive” each time. The Potency entry in the assay on CP203, in the assay on CP215, in the assay with CP252, in the assay on CP256, in the assay on CP265 and in the assay on CP266 was “inactive” each time. In addition, the Potency entry with CP268, with CP291, with CP297, in the assay with CP329, with ECU and with PC15 was “inactive” throughout. For the same molecule, the Potency entry in the assay on TAB109 was “inactive”.

As for `OCC(O)C(O)C(O)C(O)CO` (stereo not given), the Potency result (in assay [1]; in the assay with AA1029; in the assay with AS120; in the assay with ATS189; in the assay with CP194; in the assay with CP201) was “inactive” each time. Further, the Potency result in the assay with CP203, with CP215, in the assay on CP237, in the assay on CP252, in the assay on CP256 and in the assay on CP265 was “inactive” throughout. In addition, the Potency result in the assay on CP266, with CP268, in the assay on CP291, in the assay on CP297, in the assay on CP329 and in the assay on ECU was “inactive” each time. Further, the Potency result in the assay on PC15 and in the assay with TAB109 was “inactive” each time.

Consider `CCC1OC(=O)C[C@H](O)C(C)[C@@H](O[C@@H]2OC(C)C(O)C(N(C)C)C2O)C(CCN2CC(C)CC(C)C2)CC(C)C(=O)/C=C/C(C)=C\[C@@H]1COC1OC(C)C(O)C(OC)C1OC` (stereo not given in full), for which the Potency result (in [1]; with PC15) was “inactive” throughout. Further, the Potency is 5.01 µM (active) with CP237, 8.91 µM (active) in the assay with CP256 and 4.47 µM (active) in the assay on TAB109.

For the molecule `CCC(C)C(N)C(=O)O` (stereo not given), the Potency entry (in assay [1]; with AA1029; with AS120; in the assay on ATS189; in the assay on CP194; in the assay with CP201) was “inactive” each time. The Potency entry in the assay on CP203, in the assay with CP215, with CP237, with CP252, in the assay on CP256 and in the assay with CP265 was “inactive” in each case. Further, the Potency entry in the assay with CP266, in the assay with CP268, in the assay on CP291, in the assay with CP297, in the assay on CP329 and in the assay with ECU was “inactive” in each case. For the same molecule, the Potency entry in the assay on PC15 and in the assay on TAB109 was “inactive” throughout.

As to `CC(C)CCCC(C)C1CC(=O)C2=C3CCC4CC(O)CCC4(C)C3CCC21C` (stereo not given), the Potency result (in assay [1]; with AA1029; in the assay on AS120; with ATS189; in the assay on CP194; with CP201) was “inactive” each time. Besides, the Potency entry with CP203, in the assay on CP215, in the assay with CP252, with CP256, in the assay with CP265 and in the assay with CP266 was “inactive” in each case. The Potency entry with CP268, in the assay with CP291, with CP297, in the assay on CP329, in the assay with ECU and with PC15 was “inactive” each time. The Potency result with TAB109 was “inactive”.

For the molecule `C=C1CC2C3C=C(C)C4=CC(=O)CCC4(C)C3CCC2(C)[C@@]1(OC(C)=O)C(C)=O` (stereo not given in full), the Potency entry in the assay with AS120, in the assay with CP237, with CP252, in the assay on CP265, in the assay with CP329 and in the assay on ECU was “inactive” throughout. Also, the Potency result in the assay with PC15 and with TAB109 was “inactive” throughout.

With `COc1ccc(C(=O)/C(Br)=C/C(=O)O)cc1`, the Potency result (in assay [1]; in the assay with AA1029; in the assay on ATS189; in the assay on CP201; in the assay on CP203; in the assay on CP237) was “inactive” in each case. Further, the Potency result with CP252, in the assay on CP256, in the assay on CP265, in the assay with CP266, with CP268 and in the assay on CP291 was “inactive” throughout. Also, the Potency entry in the assay on CP297, in the assay with CP329 and in the assay with PC15 was “inactive” throughout.

Consider `CC1(C)O[C@@H]2C[C@H]3[C@@H]4CCC5=CC(=O)C=C[C@]5(C)[C@H]4C(O)C[C@]3(C)[C@]2(C(=O)CO)O1` (stereo not given in full), for which the Potency entry (in assay [1]; with ATS189; in the assay with CP194; with CP201; with CP203; with CP215) was “inactive” throughout. In addition, the Potency entry with CP252, in the assay on CP256, with CP265, with CP268, in the assay with CP291 and in the assay with CP297 was “inactive” throughout. For the same molecule, the Potency result with CP329, in the assay with PC15 and in the assay on TAB109 was “inactive” throughout.

As to `Nc1nc(Cl)nc2c1ncn2[C@@H]1O[C@H](CO)[C@H](O)C1F` (stereo not given in full), the Potency entry (in assay [1]; with AA1029; in the assay with AS120; in the assay on ATS189; in the assay on CP194; in the assay on CP201) was “inactive” throughout. The Potency entry in the assay with CP203, in the assay with CP215, in the assay with CP237, in the assay on CP252, with CP256 and in the assay on CP265 was “inactive” throughout. Also, the Potency entry with CP266, in the assay with CP268, in the assay with CP297, in the assay with CP329, in the assay with ECU and in the assay on PC15 was “inactive” throughout. The Potency result with TAB109 was “inactive”.

As to `C[C@H](CN1c2ccccc2Sc2cccnc21)N(C)C`, the Potency in the assay with AA1029 is 7.94 µM (active); with AS120, 11.2 µM (active); in the assay on ATS189, 5.01 µM (active); in the assay on CP203, 13.5 µM (active); in the assay with CP215 it was 9.53 µM (active); with CP237, 2 µM (active). Besides, the results for the Potency in the assay on CP252, in the assay with CP297 and in the assay with TAB109 were 11.2 µM (active), 15.1 µM (active) and 7.08 µM (active), respectively. Moreover, the Potency result in the assay with ECU is “inactive”.

With `C/C=C1/NN(CCCN2CCN(c3cccc(Cl)c3)CC2)C(=O)N1CCOc1ccccc1`, the Potency entry (in assay [1]; in the assay with AA1029; in the assay with AS120; with ATS189; in the assay with CP194; in the assay with CP201) was “inactive” each time. Moreover, the Potency entry in the assay with CP215, in the assay on CP252, with CP256, with CP265, in the assay on CP266 and with CP268 was “inactive” throughout. In addition, the Potency entry with CP329, with ECU, with PC15 and in the assay with TAB109 was “inactive” each time.

The values above are taken from PubChem BioAssay (NCATS).
